Reference: the supplement of paper PMC3334620
Over roughly 33,000 sequences, “E-score (-0.5 to 0.5)” has its median near -0.016; the highest 2% begin near 0.32. The sample as a whole holds a higher share of the highest values than the screen did.

The sequences below were run against T1, Stp1 (UniProt B3LFK1) (assay: PBM E-score (8-mer binding enrichment) (E-score (-0.5 to 0.5)); higher = stronger / more preferred TF binding). Conditions: protein concentration: 200 nM; construct: GST-full length.
T1 sequence: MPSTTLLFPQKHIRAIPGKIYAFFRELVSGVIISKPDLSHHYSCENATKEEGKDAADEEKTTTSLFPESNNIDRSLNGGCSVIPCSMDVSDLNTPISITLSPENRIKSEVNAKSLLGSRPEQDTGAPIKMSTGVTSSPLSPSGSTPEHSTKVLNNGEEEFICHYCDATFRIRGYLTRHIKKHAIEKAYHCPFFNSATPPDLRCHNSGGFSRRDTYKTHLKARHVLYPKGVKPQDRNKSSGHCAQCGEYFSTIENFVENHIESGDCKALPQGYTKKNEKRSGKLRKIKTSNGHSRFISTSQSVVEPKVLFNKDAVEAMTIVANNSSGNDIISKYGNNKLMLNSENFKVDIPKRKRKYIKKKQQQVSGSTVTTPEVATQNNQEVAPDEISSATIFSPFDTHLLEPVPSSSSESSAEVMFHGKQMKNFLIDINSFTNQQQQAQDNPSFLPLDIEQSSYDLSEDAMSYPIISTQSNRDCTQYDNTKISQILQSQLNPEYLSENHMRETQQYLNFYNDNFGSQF
Protocol: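 Universal 'all 10-mer' protein binding microarrays (Agilent AMADID 015681) probed with GST-tagged S. cerevisiae TFs (full-length or DBD) made by in vitro transcription/translation (PURExpress), about 100-200 nM. Bound TF was detected with fluorescent anti-GST. Each ungapped 8-mer (which stands for itself and its reverse complement) is scored by the PBM enrichment score (E-score), a modified Wilcoxon-Mann-Whitney statistic from -0.5 to +0.5, computed with the Universal PBM Analysis Suite. Scale: above 0.35 generally sequence-specific binding.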

| Sequence | PBM E-score |
| --- | --- |
| TAGATCAA | -0.00316 |
| ACGGCACA | 0.479 |
| CGCCGTAG | 0.465 |
| AGTCGCCG | 0.369 |
| ACACGGAC | 0.217 |
| GCGCCCTA | 0.342 |
| ACCTCACC | -0.128 |
| AAGTCCCG | -0.145 |
| ATCTAAAG | -0.0363 |
| CACGGCCC | 0.337 |
| CCAGTGAA | -0.0703 |
| ACGTGCCT | 0.278 |
| CCATGGCA | 0.0885 |
| ACGTGCGG | 0.357 |
| GCGTACGC | -0.0472 |
| GATGTGCC | 0.185 |
| AAACGGCT | 0.376 |
| ACCGCCCT | -0.14 |
| GGCACGAA | 0.389 |
| CCGCGCGG | 0.469 |
| CCTGCTTA | -0.0853 |
| ACGAGGTA | -0.0774 |
| AGATCCTC | -0.251 |
| GGCGGGCA | 0.0418 |
| GGCCGTTA | 0.1 |

| Sequence | PBM E-score |
| --- | --- |
| ACCGTTGA | -0.134 |
| AGCGCAGC | -0.112 |
| CAAACTAG | -0.107 |
| CAATACGA | 0.143 |
| AGGCTTGC | -0.31 |
| CGAACCTC | -0.0892 |
| CCGCGCTA | 0.289 |
| CCGAGGCA | 0.179 |
| CCGGCAGA | -0.0739 |
| AACTACGG | -0.0064 |
| TCAAAGAA | -0.0561 |
| AAAAAGTG | 0.204 |
| AATCTACC | -0.0419 |
| CAGCGCGA | -0.0618 |
| CGCACCAA | 0.213 |
| GCGCCGAA | 0.389 |
| GGCACCAA | 0.393 |
| CAGCATCA | 0.0143 |
| AACCCGCA | -0.00015 |
| AAACGCCG | 0.428 |
| ACTGCGGG | -0.153 |
| CACGCGGG | 0.143 |
| AGGGCTAT | -0.325 |
| CTGAGCGC | 0.0168 |
| ATAAATGG | 0.0779 |

| Sequence | PBM E-score |
| --- | --- |
| AAGTCAGC | 0.0691 |
| GGGAGCTA | -0.235 |
| ATGCCTTA | 0.236 |
| ACCTTTAC | 0.0425 |
| GCGATGTA | 0.16 |
| ACGGCCGG | 0.0865 |
| GCACGGCC | 0.415 |
| AAGTTAGG | 0.0337 |
| GTGGGCAA | -0.0572 |
| AGCCGCTC | 0.337 |
| ACAAACGG | 0.352 |
| AGTGCGGG | -0.0896 |
| ATACCGCC | 0.1 |
| ATAGTTCG | 0.0223 |
| ACCGCGAT | 0.0376 |
| CAGCTAAC | -0.171 |
| CCCAAATA | -0.153 |
| CGCCTCAG | 0.289 |
| GTACGGCA | 0.48 |
| ATACGGAA | 0.268 |
| CCGAAATA | 0.0974 |
| AGTTTGGA | 0.0815 |
| CCGGCGCC | 0.367 |
| GTATACCA | 0.0622 |
| AGAATAAC | -0.00738 |

| Sequence | PBM E-score |
| --- | --- |
| CAAATTGC | 0.115 |
| ATCGGCCG | 0.15 |
| ACGTTAAT | 0.112 |
| GTGTAGCA | -0.202 |
| CGGGCACC | 0.237 |
| ACGTGTTA | 0.116 |
| CGTGCGGC | 0.476 |
| CGCAGTAA | 0.0664 |
| CCCACGGC | 0.417 |
| AGACTCAG | -0.133 |
| ACGCGCGA | 0.105 |
| AAAAAGGC | 0.249 |
| AGTATATC | 0.0639 |
| AATGGCGT | 0.161 |
| GAGAACAA | 0.145 |
| ACGGCGCT | 0.481 |
| CTCCGTGC | 0.228 |
| ACGCGCAG | -0.103 |
| ATGGCGAC | 0.0528 |
| GCGTCTAC | -0.155 |
| TAACAGCA | 0.174 |
| GATCGCAA | 0.0331 |
| CCCTGTCG | 0.0867 |
| AGCTATGA | -0.183 |
| ACTGCCGC | 0.412 |

| Sequence | PBM E-score |
| --- | --- |
| ATATCGAG | 0.123 |
| CGTGCCAC | 0.232 |
| CTGCTGCA | -0.169 |
| GCCGCGCC | 0.46 |
| CTGCGCCC | -0.113 |
| TCGGCCCA | -0.116 |
| ATACGGGA | 0.125 |
| CGACTGCG | -0.098 |
| ACACGAAA | 0.0839 |
| AGAGGCGG | 0.061 |
| AATACGGC | 0.453 |
| ACCGGCTA | -0.0689 |
| CGAGCCGA | 0.124 |
| ACCGTAAC | 0.0376 |
| CAGACGCC | 0.114 |
| ATTCTCAC | 0.0144 |
| GCCGTCTA | 0.429 |
| GGCTGACA | 0.0532 |
| GCTATCCA | -0.0017 |
| CATATCTC | -0.0779 |
| GGCATCCC | -0.0465 |
| CACGCCGG | -0.0191 |
| CAACCTTG | 0.0792 |
| ACTGCGGA | 0.0949 |
| ATGCCGAA | 0.311 |

| Sequence | PBM E-score |
| --- | --- |
| CTAAACGA | 0.0761 |
| CGTGCCCC | 0.0449 |
| CACGCGCC | 0.291 |
| ATTGCGCC | 0.308 |
| AAAAGCCC | -0.145 |
| AAACTGGT | -0.0925 |
| CTAAACTA | -0.0468 |
| AAAGGCGA | 0.0862 |
| ACAGGGCA | 0.244 |
| AGCCGTAG | 0.392 |
| GGGCCGTA | 0.369 |
| AGCACGAA | 0.0412 |
| CCAACGGC | 0.316 |
| GCAGGCGC | 0.148 |
| CGAAGTGA | 0.00778 |
| CCTCCCAC | -0.132 |
| ACCGGCTG | -0.0577 |
| ATATTAGG | 0.0795 |
| CTGTAGCC | 0.041 |
| CGGCTCAA | 0.351 |
| ACGTTTAA | 0.12 |
| CGCGGGCA | 0.175 |
| ACCCAACT | -0.178 |
| AGTATATA | 0.363 |
| CAGTGCCC | 0.108 |

| Sequence | PBM E-score |
| --- | --- |
| CCGCGTGA | 0.313 |
| AAACGGTT | -0.155 |
| AAGGCGGA | -0.099 |
| CGGCGCAC | 0.409 |
| ACACACGT | 0.0897 |
| CAACGCCA | 0.0795 |
| CGTAGGAA | -0.0469 |
| ACTGGCTC | -0.267 |
| CCTTTTGC | 0.214 |
| TCCCGCGA | -0.312 |
| CTTCCGTA | 0.163 |
| GCGGCTAA | 0.304 |
| GTCACGGA | -0.0129 |
| AAAACATG | -0.00948 |
| CAAGAGCC | 0.21 |
| GTTCAAGA | 0.0574 |
| AGTTGAGA | -0.0601 |
| CAAAGCCG | 0.316 |
| GCAAGGCA | 0.38 |
| CGGGCACG | 0.139 |
| AGAAAGCA | 0.158 |
| CAGCGAAA | -0.0495 |
| ATCGCCGA | 0.212 |
| AGCCACTC | 0.0834 |
